Source: PubChem BioAssay AID624169 (The Scripps Research Institute Molecular Screening Center, 2012)
The campaign covered roughly 360,000 compounds. About 2,400 (0.67%) were called active. The entries come from a sample that favours actives as a whole. Values without a mark were called inactive.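 How the source made its calls: active means activation above a run cutoff, the mean activation of all tested compounds plus 3 SD (cut at about 14% in these data); inactive means the rest.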

Target: 5-hydroxytryptamine receptor 2A (Mus musculus) (UniProt P35363)
Sequence (P35363 whole entry, looked up): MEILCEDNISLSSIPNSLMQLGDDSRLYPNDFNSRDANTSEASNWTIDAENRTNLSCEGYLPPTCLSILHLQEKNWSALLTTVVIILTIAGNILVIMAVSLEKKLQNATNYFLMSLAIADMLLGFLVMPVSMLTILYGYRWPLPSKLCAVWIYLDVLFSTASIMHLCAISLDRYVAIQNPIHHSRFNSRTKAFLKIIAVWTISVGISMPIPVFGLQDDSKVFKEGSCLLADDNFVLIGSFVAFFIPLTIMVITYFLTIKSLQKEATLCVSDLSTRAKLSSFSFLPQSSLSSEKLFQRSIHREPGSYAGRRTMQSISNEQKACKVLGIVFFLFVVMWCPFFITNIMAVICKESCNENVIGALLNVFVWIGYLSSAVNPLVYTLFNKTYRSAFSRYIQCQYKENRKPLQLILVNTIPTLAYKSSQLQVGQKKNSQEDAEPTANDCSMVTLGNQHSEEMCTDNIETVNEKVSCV
Experiment: activation of mouse 5-HT2A receptor – cell-based, luminescence, primary screen (AID 624169);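 further: 0% = plate median of compound wells and 100% = 30 µM serotonin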
Details: CHO-K1 mHTR2A beta-arrestin complementation, at 7.6 µM, stronger effect = higher value, percent of 30 µM serotonin response

SMILES	activation
COc1ccc(CN2CCN(C(=O)CCC(=O)Nc3nnc(C(C)C)s3)CC2)cc1F	10.4%
Cc1cc(NC(=O)/C=C/C(=O)N(CC(=O)NC2CCCC2)c2ccc(F)cc2)no1	5.36%
N=C1c2ccccc2-c2ccccc21	3.53%
CC(C)COP(=O)(c1ccc(N(C)C)cc1)C(Nc1ccccc1)c1cccnc1 (stereo unspecified)	-1.14%
O=S(=O)(c1ccc(OCC(O)CN2CCN(c3ccccc3Cl)CC2)cc1)N1CCOCC1 (stereo unspecified)	22.4% (active)
COCCN(Cc1cc2cc3c(cc2nc1Cl)OCO3)C(=O)c1cccc(C)c1	16.6% (active)
COc1cccc(OC)c1C(=O)N1CCN(Cc2ccccc2F)CC1	2%
Cc1cc([N+](=O)[O-])c(NC2CCCCC2)c([N+](=O)[O-])c1	0.25%
Cn1cc(S(=O)(=O)N2CCC(Cc3ccccc3)CC2)c(=O)n(C)c1=O	-1.79%
COc1cc2ccc(C(C)=O)c(O)c2cc1OC	-4.06%
Cn1ncc2c(N3CCCCC3)nc(NCCCO)nc21	1.52%
COc1ccc2[nH]cc(CCN3C(=O)c4ccc(C(=O)O)cc4C3=O)c2c1	19.3% (active)
O=C(Oc1ccc2c(c1)CCC2)N1CCOCC1	-4.84%
C=CCNC(=O)CC12CC3CC(C1)CC(CC(=O)NCC=C)(C3)C2	-3.65%
COC(=O)COc1ccc(C2NC(=O)NC(C)=C2C(=O)NCc2ccccc2)cc1OC (stereo unspecified)	-4.71%
Cc1ccc(CN2CC(N3CCC(Cc4ccccc4)CC3)CS2(=O)=O)cc1 (stereo unspecified)	-4.23%
COCCCN(C(=O)CSCc1ccc(C)cc1)c1c(N)n(Cc2ccccc2)c(=O)[nH]c1=O	7.86%
COc1ccc(-c2nnc(SC(C)C(=O)NC3CC3)o2)cc1 (stereo unspecified)	-2.06%
COc1ccc(NC(=O)COC(=O)c2ccncc2)c(OC)c1	-1.11%
O=C(CSc1nn(-c2ccc(F)cc2)c(=S)s1)NC1CCS(=O)(=O)C1 (stereo unspecified)	-0.71%
Cc1ccccc1CSCC(=O)NC(=O)NC(C)(C)C	19.9% (active)
CCCC(=O)N1c2ccc(-c3csc(N)n3)cc2CC1C (stereo unspecified)	1.22%

SMILES	activation
COC(=O)c1ccc(NS(=O)(=O)c2cc3c4c(c2)C(C)C(=O)N4CCC3)cc1 (stereo unspecified)	2.55%
O=[N+]([O-])c1ccc2oc(-c3cccc(O)c3)nc2c1	-2.7%
CC(=O)c1ccc(OCC(=O)N(C)C2CCS(=O)(=O)C2)cc1 (stereo unspecified)	18.4% (active)
O=C(c1ccncc1)N1CCN(S(=O)(=O)c2cc(C(F)(F)F)cc(C(F)(F)F)c2)CC1	-5.52%
CCCCn1nc(C(=O)Nc2cccc(C(=O)NC3CC3)c2)c2ccccc2c1=O	2.3%
Cc1ccc(S(=O)(=O)C2C(=O)NC3(C)CC2c2ccccc2O3)cc1 (stereo unspecified)	-3.98%
Cc1ccc(OC(=O)c2ccccc2C(=O)OCC(F)(F)C(F)F)cc1	-7.85%
Cc1nn(C)cc1S(=O)(=O)N1CCN(c2ccc(F)cc2)CC1	-4.86%
COC(=O)c1ccc(CSc2nncn2C)cc1	4.16%
Cc1cccc(C(=O)N[C@H](C(=O)NCc2cccs2)C(C)C)c1	5.5%
O=C(NCc1ccccc1Cl)C1CCN(S(=O)(=O)N2CCOCC2)CC1	2.15%
COc1ccccc1C(=O)NC(CCSC)C(=O)N1CCN(C(C)=O)CC1 (stereo unspecified)	-3.47%
Cc1ccc(C(=O)N/C(=C/c2cccs2)C(=O)NCC2CCCO2)cc1 (stereo unspecified)	6.31%
COC(=O)[C@@]1(Cc2ccc(F)cc2)[C@H]2c3cc(C(=O)N4CCCC4)n(Cc4ccc(OC(F)(F)F)cc4)c3C[C@H]2CN1C(=O)c1ccccc1	1.1%
Cc1oc2cc([N+](=O)[O-])c(O)c([N+](=O)[O-])c2c1C(=O)c1ccc(Br)cc1	-3.12%
Cn1c(=NC(=O)c2ccco2)sc2cccc(F)c21	2.52%
O=C(NCc1ccccc1)[C@@H]1CSC2c3ccccc3C(=O)N21 (stereo partly specified)	1.3%
Cc1ccc(S(=O)(=O)N2CCN(Cc3cccc(C)c3O)CC2)cc1	-3.27%
COC(=O)[C@]12CCCCC=C1N(CCC1=CCCCC1)C(=O)[C@H](CC(=O)NCC1CCCCC1)C2	19.2% (active)
COc1ccc(-c2ccc(CN3C(C(C)C)C(=O)N(Cc4cn(CC5CCCCC5)nn4)CCS3(=O)=O)cc2)cn1 (stereo unspecified)	-1.52%
CS(=O)(=O)c1ccc2nc(NC(=O)C3CCCCC3)sc2c1	14.9% (active)
COc1ccc(C(=O)OCC(=O)NC(=O)CCSc2ccccc2)cc1	1.32%

SMILES	activation
COc1ccc(-c2nnc3n2CCCCC3)cc1	-2.42%
C=CCNC(=O)C12CC3CC(C1)CC(C(=O)NCC=C)(C3)C2	-0.48%
CCCCOCCCNC(=O)C[C@@H]1C[C@@]2(C(=O)OC)CCCCC=C2N(CCC2=CCCCC2)C1=O	-1.53%
CCC(C)c1ccc(O)c(/C=N/O)c1 (stereo unspecified)	-3.25%
C[C@H](CO)N1C[C@H](C)[C@@H](CN(C)S(=O)(=O)c2ccc(F)cc2)Oc2c(NC(=O)Nc3ccccc3)cccc2C1=O	1.16%
Cc1ccc(C)c(NC(=O)C(c2ccccc2)N2CCN(CC(=O)NC3CC3)CC2)c1 (stereo unspecified)	1.96%
CCC/C=C(\CCC)C(NC(=O)Cc1ccccc1)c1ccc(C(=O)OC)cc1 (stereo unspecified)	-7.9%
Cc1nc2ccccc2nc1CC(O)(c1ccccc1)c1ccccc1	1.95%
Cc1ccc(CCNC(=O)CN2C(=O)CSc3ccc(S(=O)(=O)N4CCOCC4)cc32)cc1	-3.24%
O=C(Cc1cccs1)NCc1cccc(C(F)(F)F)c1	-6.31%
COc1cccc(C2c3[nH]c4ccccc4c3CCN2Cc2cccc(C)n2)c1 (stereo unspecified)	-2.83%
Cc1csc2ncc(C(=O)N(Cc3ccccc3)c3ccccn3)c(=O)n12	0.53%
N#CC1=C(SCc2ccc(C#N)cc2)N=C(N)C(c2nc(-c3ccccc3)cs2)C12CCCCC2 (stereo unspecified)	-0.07%
CCn1c(SCC(=O)N/N=C/c2ccccc2OCC(=O)O)nnc1-c1ccc(C(C)(C)C)cc1	6.89%
COc1ccc2[nH]c(C)c(CCN(Cc3cccs3)C(=S)Nc3ccccc3OC)c2c1	10.5%
COc1ccc(NS(=O)(=O)c2cc(C(=O)Nc3ccccc3C(=O)O)ccc2C)cc1	17.9% (active)
COc1ccc(CNC(=O)c2ccc(NS(=O)(=O)c3ccc4[nH]c(=O)[nH]c4c3)cc2)cc1OC	16.1% (active)
Cc1cc(C)cc(NC(=O)COc2coc(CN3CCN(c4ccccc4)CC3)cc2=O)c1	6.93%
C[C@@H]1ON(C)[C@H]2C[C@H]3c4cc(N5CCN(C)CC5)ccc4CCN3C(=O)[C@@H]12	29.5% (active)
Cc1ccc(S(=O)(=O)NN=C2CC(C)(C)CC(=O)C2(C)C)cc1	-0.12%
O=C(CSc1nnc(-c2ccncc2)o1)Nc1cccc(Cl)c1	-0.76%
Cc1cc(C)n(S(=O)(=O)c2cccc([N+](=O)[O-])c2)n1	18.4% (active)

SMILES	activation
CC(C)c1nc(CNC(=O)CC2C(=O)NCCN2Cc2ccoc2)cs1 (stereo unspecified)	2.97%
OCC1(Cc2ccccc2)CCN(Cc2cc3ccccc3o2)CC1	19.6% (active)
CO/N=C/CC(=O)c1ccc(OC)cc1	21.9% (active)
COc1ccc(OCCCC(=O)OC(C)C(=O)Nc2ccccc2[N+](=O)[O-])cc1 (stereo unspecified)	9.6%
Cc1ccc(Cc2c(C)nc3nc(SCC(=O)NCCN4CCOCC4)nn3c2C)cc1	-7.66%
CN(C(=O)c1ccc(NC(=O)Cc2cccc(NC(=O)C3CCN(C(=O)c4ccccc4)CC3)c2)cc1)C1CC1	-6.22%
CC(C)NS(=O)(=O)c1ccc(NC(=O)C2CCCCC2)cc1	-5.58%
CCN(CC(=O)Nc1ccccc1OC)C(=O)Cn1cnc2ccccc2c1=O	2.03%
O=C(c1ccncc1)N1CCN(c2ccc3ccccc3n2)CC1	25.6% (active)
CN(c1ccc(O)cc1)c1nc(-c2cccnc2)cs1	-2.76%
CCCCN(CC)C(=O)c1ccc2c(c1)OCO2	1.68%
O=C(O)C1C2C=CC(O2)C1C(=O)Nc1ccccn1 (stereo unspecified)	-3.53%
O=C1CC(c2cccc(Cl)c2)CC(O)=C1C=Nc1ccccc1 (stereo unspecified)	20.8% (active)
O=Cc1cn(CCOc2ccc(F)cc2)c2ccccc12	-3.3%
CC(=O)N1c2ccc(S(=O)(=O)N3CCC(C(=O)NC4CCCC(C)C4C)CC3)cc2CC1C (stereo unspecified)	-2.05%
O=S(=O)(Cc1cc(Cl)nc(-c2cccnc2)n1)c1ccccc1	-2.49%
CCn1nnc(NC(=O)c2c(OC)cccc2OC)n1	-1.47%
COc1ccc(C(=O)COC(=O)c2ccc3ccccc3n2)cc1	-0.68%
COC(=O)c1ccc(S(=O)(=O)N2CCC(c3nc4ccccc4o3)CC2)cc1	2.01%
CCOCCCNC(=O)Cc1cc(=O)[nH]c(=O)[nH]1	20.9% (active)
